Measured values published in the supplement of paper PMC10849652.
Of roughly 8,800 targets only a part is listed; those with a hit were picked by preference. About 0.5% of all pairs of compound and target were hits. A number with no mark means an inactive call.

Legend:
Experiment in all cases: log2 fold change, soluble protein after heating vs DMSO (PISA); higher = thermal stabilisation; K562 lysate, 10 uM; active = over 0.2 and 3.5 SD of the protein, either way, in both replicates (recomputed)
[1] = compound: C#Cc1cccc(Nc2ncnc3cc(OCCOC)c(OCCOC)cc23)c1 [erlotinib]
Outline: (§1)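 Dounce homogenisation of K562 pellets in PBS pH 7.4 with 1 mM MgCl2 produced a crude extract, used at 1 mg/mL protein. Exposure to 10 μM compound lasted 30 min, and aliquots were then heated for 3 min across 48°C-58°C, pooled and brought to 0.5% NP-40 at 4°C. The supernatant after 21,000xg for 90 min was quantified by TMTpro 16plex LC-MS/MS with channel sums equalised. Duplicate values are given as log-two fold change in thermal stability relative to solvent controls.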

[2] = compound: C/C(=N\NC(=O)C1=CC(=CC=C1)S(=O)(=O)N2CCOCC2)/C3=C(C=CC(=C3)Cl)O
Outline: as §1

[3] = compound: C1=CC(=CC=C1C2=NC3=C(N2)C=C(C=C3)C(=O)N)OC4=CC=C(C=C4)Cl
Outline: as §1

[4] = compound: C1=CC2=C(C=CC(=C2)/C=C\3/C(=O)NC(=NCC4=CC=CS4)S3)N=C1
Outline: as §1

[5] = compound: C1=CC2=NC=CN=C2C=C1/C=C/3\C(=O)NC(=O)S3
Outline: as §1

[6] = compound: C1=CC=C(C=C1)C2=NC(=C(N2)C3=CC=NC=C3)C4=CC(=C(C=C4)Cl)O
Outline: as §1

[7] = compound: C1=CC=C2C(=C1)C3=NNC4=CC=CC(=C43)C2=O
Outline: as §1

[8] = compound: C1CCN(C1)C(=O)NC2=CC=CC(=C2)NC3=NC=C(C(=N3)NCCC4=CN=CN4)Br
Outline: as §1

[9] = compound: C1CN(CCC1(CC2=CC=C(C=C2)Cl)N)C3=NC=NC4=C3C=CN4
Outline: as §1

[10] = compound: C1COCCN1CCN2C3=CC=CC=C3N=C2NC(=O)C4=CC(=CC=C4)[N+](=O)[O-] [IRAK-1-4 Inhibitor I]
Outline: as §1

UniProt Q14157, sequence (Q14157 whole entry, looked up): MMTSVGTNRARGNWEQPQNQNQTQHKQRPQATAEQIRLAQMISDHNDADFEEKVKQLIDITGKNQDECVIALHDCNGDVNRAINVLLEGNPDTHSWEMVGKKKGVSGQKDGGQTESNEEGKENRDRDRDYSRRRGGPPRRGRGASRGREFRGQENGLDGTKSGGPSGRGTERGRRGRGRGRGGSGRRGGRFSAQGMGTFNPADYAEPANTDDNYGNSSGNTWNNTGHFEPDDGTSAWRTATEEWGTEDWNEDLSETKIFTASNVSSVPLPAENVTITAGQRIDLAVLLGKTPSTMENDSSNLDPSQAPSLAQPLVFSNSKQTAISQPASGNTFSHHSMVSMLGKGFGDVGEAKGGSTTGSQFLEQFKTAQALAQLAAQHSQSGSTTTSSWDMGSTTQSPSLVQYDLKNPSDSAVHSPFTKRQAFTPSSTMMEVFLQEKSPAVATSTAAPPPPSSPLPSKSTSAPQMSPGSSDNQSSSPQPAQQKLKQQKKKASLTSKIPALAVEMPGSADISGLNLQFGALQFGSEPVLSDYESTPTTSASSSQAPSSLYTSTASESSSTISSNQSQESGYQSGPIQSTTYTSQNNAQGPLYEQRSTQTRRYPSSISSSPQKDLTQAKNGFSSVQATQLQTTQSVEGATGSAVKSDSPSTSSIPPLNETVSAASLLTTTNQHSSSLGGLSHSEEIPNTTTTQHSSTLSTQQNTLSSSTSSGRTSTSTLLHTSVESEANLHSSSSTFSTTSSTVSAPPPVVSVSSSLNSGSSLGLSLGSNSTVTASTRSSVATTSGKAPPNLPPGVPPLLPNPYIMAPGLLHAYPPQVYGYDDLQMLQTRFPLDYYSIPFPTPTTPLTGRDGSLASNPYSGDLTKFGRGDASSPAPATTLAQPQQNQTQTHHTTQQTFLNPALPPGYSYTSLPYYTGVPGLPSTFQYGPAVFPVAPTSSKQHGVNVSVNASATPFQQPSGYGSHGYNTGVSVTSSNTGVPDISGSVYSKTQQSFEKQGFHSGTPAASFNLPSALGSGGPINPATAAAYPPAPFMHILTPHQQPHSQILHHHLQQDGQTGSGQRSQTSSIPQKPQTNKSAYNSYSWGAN
UniProt Q8TBZ6, sequence (Q8TBZ6 whole entry, looked up): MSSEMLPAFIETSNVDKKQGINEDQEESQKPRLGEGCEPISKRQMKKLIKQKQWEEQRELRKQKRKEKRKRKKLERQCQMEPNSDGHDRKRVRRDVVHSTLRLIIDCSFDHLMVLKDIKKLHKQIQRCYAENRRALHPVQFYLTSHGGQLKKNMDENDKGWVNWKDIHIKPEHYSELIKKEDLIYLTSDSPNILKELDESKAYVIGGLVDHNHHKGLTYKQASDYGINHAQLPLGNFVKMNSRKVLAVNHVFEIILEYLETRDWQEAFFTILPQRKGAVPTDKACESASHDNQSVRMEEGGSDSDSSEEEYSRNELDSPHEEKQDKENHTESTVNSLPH
UniProt Q9UNS1, sequence (Q9UNS1 whole entry, looked up): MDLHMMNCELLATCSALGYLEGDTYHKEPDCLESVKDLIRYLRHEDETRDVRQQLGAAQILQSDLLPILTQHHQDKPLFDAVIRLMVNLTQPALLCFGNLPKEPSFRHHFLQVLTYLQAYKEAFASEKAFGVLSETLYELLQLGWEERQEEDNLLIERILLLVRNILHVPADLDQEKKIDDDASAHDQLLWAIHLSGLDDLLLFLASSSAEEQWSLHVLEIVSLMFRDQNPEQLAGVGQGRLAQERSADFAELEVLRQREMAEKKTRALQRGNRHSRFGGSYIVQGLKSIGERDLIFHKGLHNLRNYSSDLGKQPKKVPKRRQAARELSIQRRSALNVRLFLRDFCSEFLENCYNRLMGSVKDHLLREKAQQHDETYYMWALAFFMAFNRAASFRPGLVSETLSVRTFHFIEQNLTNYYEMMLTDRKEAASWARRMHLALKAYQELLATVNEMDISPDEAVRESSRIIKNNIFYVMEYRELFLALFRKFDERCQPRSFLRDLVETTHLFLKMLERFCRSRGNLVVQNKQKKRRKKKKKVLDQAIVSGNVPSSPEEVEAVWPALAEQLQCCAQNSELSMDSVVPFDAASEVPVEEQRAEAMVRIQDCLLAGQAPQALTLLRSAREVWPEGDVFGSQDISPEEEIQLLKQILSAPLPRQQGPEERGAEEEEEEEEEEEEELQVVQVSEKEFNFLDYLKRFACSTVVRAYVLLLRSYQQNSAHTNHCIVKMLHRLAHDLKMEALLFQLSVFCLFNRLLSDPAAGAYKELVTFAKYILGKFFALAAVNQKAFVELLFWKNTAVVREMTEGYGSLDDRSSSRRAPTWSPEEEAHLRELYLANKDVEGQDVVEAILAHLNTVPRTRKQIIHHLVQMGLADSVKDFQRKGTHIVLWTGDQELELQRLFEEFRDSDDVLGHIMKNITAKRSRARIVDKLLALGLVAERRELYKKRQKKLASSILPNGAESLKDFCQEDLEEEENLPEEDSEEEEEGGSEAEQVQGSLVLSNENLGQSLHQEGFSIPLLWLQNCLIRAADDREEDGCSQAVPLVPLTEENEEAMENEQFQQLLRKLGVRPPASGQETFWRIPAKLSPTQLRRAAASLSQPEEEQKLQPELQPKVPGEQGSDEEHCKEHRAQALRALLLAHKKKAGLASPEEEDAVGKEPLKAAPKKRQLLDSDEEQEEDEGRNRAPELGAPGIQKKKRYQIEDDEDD
UniProt Q14139, sequence (Q14139 whole entry, looked up): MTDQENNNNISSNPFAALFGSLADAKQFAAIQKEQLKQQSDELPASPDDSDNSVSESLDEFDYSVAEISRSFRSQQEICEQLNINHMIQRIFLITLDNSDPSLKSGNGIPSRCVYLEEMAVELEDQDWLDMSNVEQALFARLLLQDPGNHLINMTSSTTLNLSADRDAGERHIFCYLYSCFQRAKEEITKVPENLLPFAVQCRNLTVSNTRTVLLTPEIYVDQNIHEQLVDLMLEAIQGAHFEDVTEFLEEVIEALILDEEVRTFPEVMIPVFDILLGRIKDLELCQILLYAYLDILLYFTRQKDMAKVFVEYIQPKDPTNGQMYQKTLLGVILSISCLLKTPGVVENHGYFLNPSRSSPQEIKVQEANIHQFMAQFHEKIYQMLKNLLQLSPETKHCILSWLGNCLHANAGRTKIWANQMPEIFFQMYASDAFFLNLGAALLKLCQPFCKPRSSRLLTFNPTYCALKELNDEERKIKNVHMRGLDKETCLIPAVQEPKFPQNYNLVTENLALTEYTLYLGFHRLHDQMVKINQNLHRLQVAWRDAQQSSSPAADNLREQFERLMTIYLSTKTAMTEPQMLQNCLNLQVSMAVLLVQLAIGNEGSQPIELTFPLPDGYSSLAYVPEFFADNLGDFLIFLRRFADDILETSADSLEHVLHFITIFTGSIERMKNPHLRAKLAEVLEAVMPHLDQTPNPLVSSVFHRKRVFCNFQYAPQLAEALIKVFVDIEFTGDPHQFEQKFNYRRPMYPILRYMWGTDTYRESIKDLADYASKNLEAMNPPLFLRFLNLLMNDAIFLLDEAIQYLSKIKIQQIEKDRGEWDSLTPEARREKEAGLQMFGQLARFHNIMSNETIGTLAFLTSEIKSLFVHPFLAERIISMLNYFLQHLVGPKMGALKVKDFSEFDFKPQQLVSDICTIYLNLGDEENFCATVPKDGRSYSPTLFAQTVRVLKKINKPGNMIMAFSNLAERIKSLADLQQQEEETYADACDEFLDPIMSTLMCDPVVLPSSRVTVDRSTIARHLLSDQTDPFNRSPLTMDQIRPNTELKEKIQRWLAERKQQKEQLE
UniProt Q15813, sequence (Q15813 whole entry, looked up): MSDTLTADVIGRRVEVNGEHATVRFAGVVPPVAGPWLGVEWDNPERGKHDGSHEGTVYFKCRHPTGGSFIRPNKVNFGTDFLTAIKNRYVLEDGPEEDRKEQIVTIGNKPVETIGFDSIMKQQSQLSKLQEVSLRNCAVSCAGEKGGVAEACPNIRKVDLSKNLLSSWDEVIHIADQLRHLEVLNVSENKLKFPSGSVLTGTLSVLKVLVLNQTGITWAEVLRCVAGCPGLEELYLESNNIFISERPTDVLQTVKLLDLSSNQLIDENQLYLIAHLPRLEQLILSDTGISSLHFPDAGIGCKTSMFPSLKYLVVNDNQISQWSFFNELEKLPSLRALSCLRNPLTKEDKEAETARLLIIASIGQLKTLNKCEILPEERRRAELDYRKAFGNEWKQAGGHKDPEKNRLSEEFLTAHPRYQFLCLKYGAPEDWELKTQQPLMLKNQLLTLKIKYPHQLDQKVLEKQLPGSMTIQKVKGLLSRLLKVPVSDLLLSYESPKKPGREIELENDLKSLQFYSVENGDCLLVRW
UniProt Q12788, sequence (Q12788 whole entry, looked up): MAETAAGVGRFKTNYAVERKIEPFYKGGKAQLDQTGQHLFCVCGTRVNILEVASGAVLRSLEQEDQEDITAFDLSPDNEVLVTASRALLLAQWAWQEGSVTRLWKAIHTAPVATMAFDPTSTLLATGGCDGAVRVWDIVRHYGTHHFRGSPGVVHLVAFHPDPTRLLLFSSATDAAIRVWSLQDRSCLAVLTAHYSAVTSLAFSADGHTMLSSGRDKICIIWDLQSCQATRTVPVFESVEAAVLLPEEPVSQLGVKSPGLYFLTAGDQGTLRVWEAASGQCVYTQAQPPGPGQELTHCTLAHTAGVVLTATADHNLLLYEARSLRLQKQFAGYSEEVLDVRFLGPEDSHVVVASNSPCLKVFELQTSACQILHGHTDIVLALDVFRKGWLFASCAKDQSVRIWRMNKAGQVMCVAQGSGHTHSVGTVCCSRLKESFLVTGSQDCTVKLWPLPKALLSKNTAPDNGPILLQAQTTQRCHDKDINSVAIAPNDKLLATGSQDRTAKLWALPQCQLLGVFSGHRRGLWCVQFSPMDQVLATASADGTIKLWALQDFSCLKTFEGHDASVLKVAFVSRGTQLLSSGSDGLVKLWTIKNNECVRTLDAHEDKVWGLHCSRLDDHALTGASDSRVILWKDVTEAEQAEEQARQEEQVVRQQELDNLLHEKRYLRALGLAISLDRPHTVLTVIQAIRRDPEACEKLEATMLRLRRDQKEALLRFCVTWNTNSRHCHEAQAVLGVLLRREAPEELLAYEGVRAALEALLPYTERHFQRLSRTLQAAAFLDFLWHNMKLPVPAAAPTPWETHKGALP

Row | Target | log2 fold change [1] | log2 fold change [2] | log2 fold change [3] | log2 fold change [4] | log2 fold change [5] | log2 fold change [6] | log2 fold change [7] | log2 fold change [8] | log2 fold change [9] | log2 fold change [10]
1 | TRIM44 (UniProt Q96DX7) | -0.066 | 0.067 | -0.016 | -0.037 | 0.057 | -0.013 | -0.038 | 0.053 | 0.072 | 0.043
2 | UBE2D1 (UniProt P51668) | -0.043 | 0.008 | 0.072 | -0.007 | -0.032 | 0.008 | -0.006 | -0.042 | 0.015 | -0.038
3 | TIMELESS (UniProt Q9UNS1) | 0.023 | 0.069 | -0.083 | -0.003 | -0.002 | -0.001 | -0.068 | -0.018 | 0 | -0.032
4 | TBL3 (UniProt Q12788) | 0.082 | -0.001 | -0.071 | 0.037 | 0.012 | 0.017 | 0.043 | 0.074 | -0.016 | 0.01
5 | TOE1 (UniProt Q96GM8) | -0.035 | -0.064 | 0.006 | 0.036 | 0.054 | -0.021 | -0.024 | 0 | -0.035 | -0.021
6 | TECR (UniProt Q9NZ01) | 0.024 | -0.029 | -0.113 | 0.019 | 0.083 | -0.013 | -0.066 | -0.008 | 0.028 | 0.038
7 | TRMT10A (UniProt Q8TBZ6) | -0.003 | -0.26 | -0.007 | -0.018 | -0.024 | 0.018 | 0.252 (active) | -0.017 | 0.044 | 0.044
8 | TBRG4 (UniProt Q969Z0) | 0.033 | -0.048 | -0.036 | 0.001 | 0.013 | -0.044 | -0.031 | 0.013 | 0.008 | -0.009
9 | TUBGCP2 isoform 4 (UniProt Q9BSJ2) | 0.036 | -0.048 | 0.012 | 0.025 | 0.014 | -0.005 | -0.029 | -0.014 | 0.004 | -0.041
10 | UBAP2L isoform 5 (UniProt Q14157) | -0.021 | -0.019 | 0.035 | 0.008 | 0.027 | -0.184 | 0.065 | 0.009 | -0.023 | 0.065
11 | TMEM167B (UniProt Q9NRX6) | -0.061 | -0.016 | -0.006 | -0.042 | -0.044 | -0.002 | 0.013 | -0.056 | 0.036 | -0.014
12 | TBCE (UniProt Q15813) | 0.02 | 0.049 | -0.016 | 0.004 | 0.014 | 0.001 | -0.07 | -0.027 | 0.038 | -0.002
13 | UBE4A isoform 2 (UniProt Q14139) | 0.031 | 0.091 | 0.023 | 0.013 | -0.023 | -0.021 | -0.082 | -0.028 | 0.035 | 0.004
14 | UBA1 (UniProt P22314) | 0.034 | 0.017 | -0.022 | 0.003 | 0.004 | 0.002 | -0.044 | 0 | 0.02 | -0.013
15 | TESC (UniProt Q96BS2) | -0.043 | 0.042 | 0.03 | 0.074 | -0.042 | -0.006 | 0.036 | 0.003 | 0.04 | -0.003
